Results filed as inconclusive are left out. Active and inactive are the calls of the source. Calls come from the whole dose curve; as a rule, active = well fitted curve in the direction sought with a large enough effect; inconclusive = small, poorly fitted or top-dose-only effect, or another doubt; inactive = no such curve, though single readings can be large; an effect the other way counts as inactive or inconclusive.
Experiments:
[1] = qHTS assay for measurement of the activity of small molecule inhibitors on Zika virus induced Caspase-3 activity in human iPSC derived neural progenitor cells (hNPCs) (AID 1224857); note: nearly all actives have a fitted effect of over 65% in size
How it was run: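 hNPCs seeded 350 cells/well, cultured 16–20 h; compounds added 1 h before ZIKV (2 FFU/cell), 37 C 6 h. Caspase-Glo 3/7 luminescence after 30 min RT; % inhibition from induction scaled to uninfected (0%) and infected (100%) wells.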

[2] = qHTS assay for measurement of the activity of small molecule inhibitors on Zika virus induced Caspase-3 activity in human astrocytoma cells (AID 1224859)
How it was run: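 Luminescence read-out (Caspase-Glo 3/7, 30 min RT) of caspase activity in SNB-19 cells infected 6 h with ZIKV, 2 FFU/cell, after 1 h compound pretreatment; % inhibition from induction normalised to uninfected (0%) and infected (100%) wells.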

[3] = qHTS of pediatric cancer cell lines to identify multiple opportunities for drug repurposing: Primary screen for TC32 cells (AID 1347089); note: nearly all actives have a fitted effect of over 60% in size
How it was run: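 Luminescent ATP read-out (CellTiter-Glo) of metabolically active TC32 cells after 48 h exposure. Concentration-response curves came from 11-point (MIPE, 0.78 nM–46 µM) or 8-point (NPC, 0.59 nM–46 µM) primary titrations; follow-up used 11 points.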

[4] = qHTS of pediatric cancer cell lines to identify multiple opportunities for drug repurposing: Primary screen for SJ-GBM2 cells (AID 1347091)
How it was run: (§1)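 Eight- or eleven-point concentration series, 48 h treatment at 37 degrees C in growth media; readout CellTiter-Glo luminescence. Potency and efficacy were taken from the concentration-response curves.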

[5] = qHTS of pediatric cancer cell lines to identify multiple opportunities for drug repurposing: Primary screen for A673 cells (AID 1347092); note: nearly all actives have a fitted effect of over 45% in size
How it was run: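 Cell viability of A673 measured by CellTiter-Glo ATP luminescence after 48 hours compound exposure. Dilution series spanned 0.78 nM to 46 µM (MIPE, 11-point) or 0.59 nM to 46 µM (NPC, 8-point); bortezomib 2.3 uM positive control.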

[6] = qHTS of pediatric cancer cell lines to identify multiple opportunities for drug repurposing: Primary screen for DAOY cells (AID 1347090); note: series mostly up to about 46 µM; nearly all actives have a fitted effect of over 55% in size
How it was run: as §1

Measured: Potency

CCCC(=O)OCOC(=O)C1=C(C)NC(C)=C(C(=O)OC)C1c1cccc(Cl)c1Cl (configuration not stated)
not listed: [6]
inactive: all other assays above

NS(=O)(=O)c1cc2c(cc1Cl)CN(C1CCCCC1)C2=O
inactive: all assays above

Cc1onc(-c2ccccc2)c1C(=O)Cl
inactive: all assays above

— PubChem BioAssay (NCATS)
